Assay results reported in PubChem BioAssay (NCATS).
Records with an inconclusive call do not appear. The source made the active and inactive calls. Unless noted, calls follow the shape of the dose curve; as a rule, active = well fitted curve in the direction sought with a large enough effect; inconclusive = small, poorly fitted or top-dose-only effect, or another doubt; inactive = no such curve, though single readings can be large or run the other way.

Target: Nuclear receptor subfamily 1 group I member 2 (Homo sapiens) (UniProt O75469)
Assay: Dual reporter qHTS for antagonist of Pregnane X Receptor (hPXR) against the NCATS DSHEA and TCM libraries: Luminescence Readout (AID 1920060);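 also: HepG2 cells carrying hPXR luciferase reporter stimulated with rifampicin at 2 µM; 0% is about no effect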
Settings: hPXR dual reporter cells, luciferase luminescence, antagonist mode; series mostly up to 40 µM
How it was run: (§1)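 In antagonist mode, 2 uM rifampicin was added to hPXR-Luc HepG2 cells alongside test substances, incubated 24 h at 37 C; luminescence gave reporter activity, and CellTiter-Fluor fluorescence (405/540 nm) gave viability.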

Chain of Nuclear receptor subfamily 1 group I member 2 (Homo sapiens) (O75469 whole entry, looked up): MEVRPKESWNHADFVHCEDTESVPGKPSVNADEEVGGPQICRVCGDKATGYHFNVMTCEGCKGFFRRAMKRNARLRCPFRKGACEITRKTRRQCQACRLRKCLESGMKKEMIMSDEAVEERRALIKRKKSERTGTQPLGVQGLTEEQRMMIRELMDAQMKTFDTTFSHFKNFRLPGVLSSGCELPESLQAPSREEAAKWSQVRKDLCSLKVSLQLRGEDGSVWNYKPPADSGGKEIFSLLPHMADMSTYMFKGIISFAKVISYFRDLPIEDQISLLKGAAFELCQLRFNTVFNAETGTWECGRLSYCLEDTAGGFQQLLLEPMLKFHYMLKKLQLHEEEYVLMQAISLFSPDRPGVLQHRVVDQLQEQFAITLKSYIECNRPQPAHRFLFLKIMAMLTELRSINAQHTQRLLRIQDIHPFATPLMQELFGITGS

Row | SMILES | outcome
1 | COC1=CC(=O)O[C@@H](/C=C/c2ccccc2)C1 | inactive
2 | O=Cc1ccco1 | inactive
3 | O=C/C=C/c1ccccc1 | inactive

Tested on: not listed separately
Assay: Dual reporter qHTS for antagonist of Pregnane X Receptor (hPXR) against the NCATS DSHEA and TCM libraries: Fluorescence Readout (AID 1920061); also: 0% is about no effect
Settings: PXR dual reporter cells, antagonist mode; series mostly up to 40 µM
How it was run: as §1

Row | SMILES | outcome
4 | CNC(C)C(O)c1ccc(O)cc1 (centres undefined) | inactive
5 | COC1=CC(=O)O[C@@H](/C=C/c2ccccc2)C1 | inactive
6 | O=Cc1ccco1 | inactive
7 | O=C/C=C/c1ccccc1 | inactive

Tested on: not listed separately
Assay: qHTS drug screen for cell cycle checkpoint inhibitors in PARPi-resistant BRCA-mutant ovarian cancer cell lines. (AID 1963452; calls by dose curve)
Settings: PEO1/OlaR viability, CellTiter-Glo luminescence, 96 h; active compounds read low
How it was run: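 PEO1, PEO4 and PEO1/OlaR ovarian cancer cells, 600 per well, exposed 96 h at 37C to a dilution series. Viability read by CellTiter-Glo luminescence, normalized to DMSO and empty wells; activity summarized as Z-AUC.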

Row | SMILES | Z-AUC
8 | CCOc1ccccc1-n1c(C(C)N2CCN(C(=O)COc3ccc(Cl)cc3)CC2)nc2ccccc2c1=O (centres undefined) | 0.23 (inactive)
9 | C/C(O)=C(\C#N)C(=O)Nc1cc(Br)ccc1Br | -0.13 (inactive)
10 | C=C[C@H]1CN2CC[C@H]1C[C@@H]2[C@@H](O)c1ccnc2ccccc12 | 1.32 (inactive)
11 | COc1cc(C)[nH]c(=O)c1CNC(=O)c1c(C)n([C@H](C)C2CCOCC2)c2ccccc12 | 0.466 (inactive)
12 | CC1=C2C[C@H]3[C@@H](CC=C4C[C@@H](O)CC[C@@]43C)[C@@H]2CC[C@]12O[C@@H]1C[C@H](C)CN[C@H]1[C@H]2C | -0.41 (inactive)
13 | C[C@]12CC[C@H]3[C@@H](CC[C@@]45O[C@@H]4C(O)=C(C#N)C[C@]35C)[C@@H]1CC[C@@H]2O | 0.0842 (inactive)
14 | CC(=O)c1c(O)c(C)c(O)c(Cc2c(O)c3c(c(C(=O)/C=C/c4ccccc4)c2O)OC(C)(C)C=C3)c1O | 1.03 (inactive)
